USP30 inh: inhibitors of human USP30 deubiquitinase; Q70CQ3; purified USP30, Ub-rhodamine cleavage fluorescence; inhibition, % at 25 µM; 5.3% of 47,000 active
USP17 inh: human USP17-like deubiquitinase inhibition. A8MUK1. purified USP17, Ub-rhodamine cleavage fluorescence, 3 h. inhibition, % at 50 µM. 6.5% of 47,000 active
USP28 inh: human USP28 deubiquitinase inhibition. Q96RU2. purified USP28, Ub-rhodamine cleavage fluorescence, 30 min. inhibition, % at 25 µM. 3% of 47,000 active
USP10 inh: blocks human USP10 ubiquitin-rhodamine cleavage. Q14694. purified USP10, Ub-rhodamine fluorescence, 60 min. inhibition, % at 20 µM. 1.1% of 47,000 active. AID 1645856
OTUD3 block: human OTUD3 deubiquitinase inhibition | Q5T2D3 | purified OTUD3, Ub-rhodamine fluorescence, 2 h | AID 1645858 | inhibition, % at 25 µM | 0.7% of 47,000 active
USP8 inh: inhibitors of human USP8 deubiquitinase. P40818. purified USP8, Ub-rhodamine cleavage fluorescence, 30 min. inhibition, % at 20 µM. 4.2% of 47,000 active
A number is an active result; 0 = inactive; - = not tested or not shown. An excerpt weighted towards active compounds, which were near 13% of everything screened. No stated cut-off is given here; in the data, active means inhibition above about 30%; inactive means the rest.

SMILES	USP30 inh	USP17 inh	USP28 inh	USP10 inh	OTUD3 block	USP8 inh
O=C(Nc1ccc(N2CCN(Cc3ccc(F)cc3)C2=O)nc1)c1ccc2c(c1)OCO2	0	0	0	0	0	0
CNc1cccc(C2CN(C(=O)CN3CCCCCC3=O)CCO2)n1 (centres undefined)	0	0	0	0	0	0
CCN1CCC2(CC1)N=C(c1ccccc1)CC(c1cccc(OC)c1O)N2 (centres undefined)	0	0	0	0	0	60
COc1cc2c(cc1OC)CN(C(=O)C(NC(=O)c1ccccc1)C(C)C)CC2 (centres undefined)	0	0	0	0	0	53.5
CCC(C)(C)c1nnc(NC(=O)C2CC(=O)N(C(C)(C)C)C2)s1 (centres undefined)	0	0	0	0	0	0
COc1cc(O)cc2c1C(=O)OC(C)CCCCCCC2 (centres undefined)	37	40	0	38	0	0
c1ccc(-c2nc(-c3nnn(-c4ccccc4)c3-c3ccncc3)no2)cc1	0	50.7	0	0	0	0
O=C(c1ccccc1Cl)N1CCC(c2nnc(C3CC3)s2)CC1	0	0	0	0	0	0
Cc1cc(C)n(CC2CN(Cc3noc(C4CC4)n3)CCO2)n1 (centres undefined)	0	0	0	0	0	0
O=C(COC(=O)c1ccccc1OCc1ccccc1)Nc1cccc2ccccc12	48.7	0	30.3	0	0	0
CCOc1ccc(NC(=O)COC(=O)c2n[nH]c3ccccc23)cc1	0	0	0	0	0	0
Clc1cccc(-c2noc3ncnc(NCc4ccco4)c23)c1	36.5	0	0	0	0	0
O=C(c1ccco1)N1CCCC(Nc2ncnc3c2CCC3)C1 (centres undefined)	0	0	0	0	0	0
Cc1cc(CSc2ncccc2C(=O)Nc2ccnn2Cc2cccnc2)no1	0	0	0	0	81.3	0
COc1ccccc1CNCC(O)(c1ccccc1)c1ccc(F)cc1 (centres undefined)	36	0	0	0	0	0
Cc1nc(C2COCCN2C(=O)c2sc(C)nc2C)cc(=O)[nH]1 (centres undefined)	0	0	0	0	0	0
O=C(CCCn1c(=O)[nH]c2cc(Cl)ccc2c1=O)N1CCc2ccccc2C1	0	55	0	0	0	69
Cc1ccc2nc(Cl)c3cc(C(=O)N4CCC(C)CC4)sc3c2c1	0	0	0	0	0	0
O=C(Nc1ccc(N2CCOCC2)c(S(=O)(=O)Nc2ccccc2Cl)c1)C1CCCC1	0	0	0	0	0	0
O=C1CCC(C(=O)N2CCC(c3nc4ccccc4cc3C(=O)N3CCCC3)CC2)N1 (centres undefined)	0	0	0	0	0	0
COc1ccc(NS(=O)(=O)c2cc(NC(=O)/C=C/c3ccco3)ccc2N2CCCC2)cc1	55	75	57	0	44	76
O=C(Cn1cnc2c(nnn2-c2cccc(F)c2)c1=O)N1CCCC1	0	0	0	0	0	0
O=C(CSc1cc(N2CCCCC2)ncn1)Nc1ccc2c(c1)OCCO2	0	0	49	0	0	0
Cc1nc2cc(N3CC(C(=O)Nc4cccc(C)c4C)CC3=O)ccc2o1 (centres undefined)	33	0	0	0	0	0
COc1ccc(C(=O)O)cc1S(=O)(=O)N1CCCc2ccccc21	0	42.1	0	0	0	80.4
SMILES	USP30 inh	USP17 inh	USP28 inh	USP10 inh	OTUD3 block	USP8 inh
CCCCc1nc2sc3c(SCC(=O)NC(c4ccccc4)c4ccccc4)ncnc3c2c2c1CCC2	0	0	0	0	0	0
Cc1ccccc1-c1nc(NC(=O)COc2ccc(F)cc2)no1	36	0	0	0	0	0
CC1CC(=O)c2c(cc3c(-c4c(O)cc(O)c5c(O)c6c(cc45)OC(C)CC6=O)c(O)cc(O)c3c2O)O1 (centres undefined)	0	88	85	83	78	78
Cc1cccc(S(=O)(=O)Nc2ccc(CCc3nc4ccc(C)cc4[nH]3)cc2)c1	0	0	36	0	0	0
O=C(Cn1cc(-c2ccccc2)c2ncn(C3CC3)c(=O)c21)NCc1ccc2c(c1)OCO2	0	0	0	0	0	41
COc1cccc(Nc2c(C(=O)N3CCCC3)cnc3nc(C)ccc23)c1	0	0	0	0	0	0

Screening data (PubChem BioAssay)
